Sampled rows, rich in hits. Any-hit rate of the full collection: about 7.9%.
MCF10A rerep – A quantitative high throughput screen for small molecules that induce DNA re-replication in MCF 10a normal breast cells; Potency, µM (top dose mostly 46.1 µM), without a hit: at the top dose activity, positive = re-replication, hits mostly activators; MCF 10A DNA re-replication, Hoechst nuclear intensity, 48 h; AID 624296, 2012; 2.9% of 350,000 active; also: % of control where 0% means no effect; nearly all actives have a fitted effect of over 50% in size
KB-3-1 tox – qHTS assay for MDR1-selective chemotherapeutics: Primary screen using the parental adenocarcinoma cell KB-3-1; KB-3-1 viability, CellTiter-Glo ATP luminescence, 72 h; Potency, µM (highest dose often 46.1 µM), actives largely listed as cytotoxic; 1.4% of 400,000 active; also: % is scaled to controls: 0 for no effect and ±100 for the full control effect; nearly all actives have a fitted effect of over 60% in size
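Cells are dispensed, compounds pinned in, plates held at 37 °C for 72 h, then CellTiter-Glo is added and luminescence read after 10 minutes. Cell line: parental KB-3-1 in phenol-red-free DMEM, 10% FBS.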
HT1080 IDH1KD tx – qHTS for induction of synthetic lethality in tumor cells producing 2HG: qHTS for the HT-1080-IDH1KD cell line; HT-1080 IDH1 knockdown viability, ATP luminescence, 48 h; AID 686971, 2013; Potency, µM (highest dose often 46.1 µM), without a hit: at the highest dose activity, negative = toxicity, most hits filed as cytotoxic; 2% of 360,000 active;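 also: 0% = DMSO wells and -100% = cell-free medium wells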
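In this qHTS, HT-1080 cells depleted of IDH1 are exposed for 48 h at 37 °C to compound titrations. Toxicity is scored from CellTiter-Glo luminescence, with DMSO as full viability and medium alone as none.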
HT1080NT lethal – qHTS for induction of synthetic lethality in tumor cells producing 2HG: qHTS for the HT-1080-NT fibrosarcoma cell line; AID 686970, 2013; HT-1080-NT fibrosarcoma viability, CellTiter-Glo ATP luminescence, 48 h; 1.6% of 360,000 active; Potency, µM (series often up to 46.1 µM), for inactives: top-dose activity, negative = less viability, hits mostly cytotoxic;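 also: NT is the 2HG producing partner of a matched IDH1 knockdown line; 0% = DMSO-treated cells and -100% = media-only wells without cells; nearly all actives have a fitted effect of over 55% in size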
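Viability of the 2HG-overproducing fibrosarcoma line after 48 hours of compound exposure at 37 degrees C was determined by luminescence with CellTiter-Glo, and concentration-effect curves were then fitted and categorized.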
SW480 rerep – A quantitative high throughput screen for small molecules that induce DNA re-replication in SW480 colon adenocarcinoma cells; Potency, µM (titrated, usually from 46.1 µM), without a hit: at the highest dose re-replication activation, hits mostly activators; SW480 DNA re-replication, Hoechst DNA content imaging, 48 h; 1.8% of 340,000 active; also: % of control where 0% means no effect; nearly all actives have a fitted effect of over 55% in size
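Treated cells incubate 48 hr (37 C, 5% CO2), are stained 40 min with Hoechst, and nuclear fluorescence is enumerated; a rise in nuclei with high DNA signal marks re-replication.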
KB-V1 cytotox – qHTS assay for MDR1-selective chemotherapeutics: Primary screen using the drug-selected MDR subline cells KB-V1. 3.4% of 400,000 active. Potency, µM (titrated, usually from 46.1 µM), usual class: cytotoxic. KB-V1 MDR cells viability, CellTiter-Glo, 72 h; also: % is scaled to controls: 0 for no effect and ±100 for the full control effect; nearly all actives have a fitted effect of over 60% in size
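KB-V1 MDR subline cells in DMEM (phenol-red free, 10% FBS) exposed to compounds in qHTS concentration series for 72 h at 37 degrees C. Viability read by CellTiter-Glo luminescence; concentration-effect curves fitted after normalization and correction.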
* hit, by the source's call; i = inactive; ? = inconclusive; · = not tested or not shown; ! = not confirmed by another sample; [ ] = remark or other dose. Calls follow the shape of the dose curve; as a rule, active = well fitted curve in the direction sought with a large enough effect; inconclusive = small, poorly fitted or top-dose-only effect, or another doubt; inactive = no such curve, though single readings can be large; an effect the other way counts as inactive or inconclusive. Potency is read from the fitted curve at half-maximal effect.

SMILES	MCF10A rerep	KB-3-1 tox	HT1080 IDH1KD tx	HT1080NT lethal	SW480 rerep	KB-V1 cytotox
Cc1cc(C)nc(NC(=NCCc2c[nH]c3ccccc23)NC(=O)Nc2ccc(Cl)cc2)n1	27.9%	i	?	-12.8%	18.6%	8.2µM*
COc1cccc(-c2nnc(SCC(=O)N(C)c3ccccc3)o2)c1	·	i	·	·	·	i
COc1ccc(-c2csc(NC(=S)NC(=O)/C=C/c3ccccc3)n2)cc1Br	19.4%	?	-18.7%	-15.9%	-3.6%	11.6µM*
CCOc1ccc(N(Cc2cc3cc(OC)ccc3[nH]c2=O)S(C)(=O)=O)cc1	-0.6%	i	?	-5.2%	-13.2%	14.6µM*
CCOC(=O)C1=C(Nc2ccccc2)CC(C)(O)C(C(=O)OCC)C1c1ccccc1 (configuration not stated)	3.7%	i	12.5%	6.8%	0.0%	?
COC(=O)[C@]12CCCCC=C1N(CCC1=CCCCC1)C(=O)[C@H](CC(=O)NCc1cccs1)C2	·	?	-28.5%	?	·	i
Cc1nn(Cc2c(Cl)cccc2Cl)c(C)c1NC(=O)c1cc(C(C)C)on1	?	?	23.1µM*	?	8.4%	?
Cc1c(C#N)c(NC(=O)CCl)n(Cc2ccc(F)cc2)c1C	?	?	?	?	?	i
COc1cc2c(cc1OC)CN(CC(=O)Nc1ccc3c(c1)OC(F)(F)O3)CC2	19.1%	i	10.2%	14.0%	-0.9%	13µM*
CC(=O)OC[C@@H]1CN(Cc2ccccc2)C[C@H](n2cnc3c(NC4CC4)ncnc32)O1	·	i	7.4%	22.1%	·	i
O=C(NCc1ccccc1)C1CCN(S(=O)(=O)Cc2ccccc2)CC1	·	i	·	·	·	i
Cc1ccc(C(=O)N/N=c2\sc3ccccc3n2C)cc1	?	i	-2.1%	14.3%	0.651µM*	i
O=C(Cn1c(=O)n(-c2ccccc2)c(=O)c2ccc(C(=O)NCc3ccc4c(c3)OCO4)cc21)Nc1ccc(F)c(Cl)c1	·	i	·	·	·	i
COc1ccc(/C=C/C(=O)Nc2ccc(C)c(S(=O)(=O)N3CCOCC3)c2)cc1	5.7%	i	20.6µM*	?	-32.1%	4.11µM*
CCN1C(=O)C2(Nc3ccccc3-c3nc4ccccc4n32)c2cc(OC)ccc21 (configuration not stated)	1.2%	?	-4.8%	-8.5%	1.5%	13µM*
NS(=O)(=O)c1cccc(NC(=O)CSc2nnnn2-c2ccccc2)c1	?	i	-6.8%	19.5%	111.7%	?
CCCCN(CC)C(=O)c1nn(-c2ccc(OC)cc2)c(=O)c2c1c1ccccc1n2C	·	i	·	·	·	?
Cc1c(Cl)cccc1NC(=O)CSc1nc(=O)n(Cc2ccncc2)c2c1CCC2	·	i	·	·	·	i
O=C(CNC(=O)c1ccccc1Cl)c1ccccc1	-5.1%	i	21.8%	21.5%	-1.4%	i
NC(c1csc(NC(=O)Nc2ccccc2)n1)C1CCCCC1 (configuration not stated)	·	?	?	?	·	18.4µM*
COc1ccc(Nc2c3c(nc4ccc(C)cc24)CCC3)cc1	-4.1%	i	-28.7%	-25.3%	-7.2%	i
Cc1ccc(C(=O)NC2(C(F)(F)F)N=C(c3ccccc3)N(C3CCCCC3)C2=O)cc1 (configuration not stated)	·	i	·	·	·	i
CC(C1=C(CCN(C)C)Cc2ccccc21)c1ccccn1 (configuration not stated)	-1.9%	i	-1.8%	-1.1%	-0.4%	16.4µM*
Cc1ccccc1N=C/C=C1\N(C)c2ccccc2C1(C)C	?	i	-4.8%	-5.3%	?	23.1µM*
Cn1cnc([N+](=O)[O-])c1Oc1cccc2ccccc12	20.6µM*	20.6µM*	20.6µM*	?	?	?
SMILES	MCF10A rerep	KB-3-1 tox	HT1080 IDH1KD tx	HT1080NT lethal	SW480 rerep	KB-V1 cytotox
CC(=O)NC(=S)NNC(=O)CCc1ccccc1	-13.8%	i	-4.7%	-0.4%	-14.9%	i
Cc1ccc2nc(N(CCCN(C)C)C(=O)c3ccc4c(c3)CCCC4)sc2c1	?	?	?	-29.1%	?	4.11µM*
CCOC(=O)c1sc(NC(=O)CC)nc1C	?	i	-1.3%	10.4%	-3.5%	i
CCOc1ccccc1-c1ccc2nccn2c1	·	i	3.3%	-3.5%	·	i
CCNC(=S)N1CCN(C(=O)C(Cc2ccccc2)NC(C)=O)CC1 (configuration not stated)	0.651µM*	i	0.7%	3.7%	5.2%	i
COc1cccc(N2CCN(C(=O)C3CCN(S(=O)(=O)c4cccc5nonc45)CC3)CC2)c1	·	i	·	·	·	i
CC(=O)N1CCc2c(sc(NC(=O)c3ccc([N+](=O)[O-])o3)c2C#N)C1	1.46µM*	?	2.91µM*	1.84µM*	2.31µM*	i
CCN1CCN(S(=O)(=O)c2ccc(C(C)(C)C)cc2)CC1	?	i	6.7%	-0.5%	23.1µM*	i
COC(=O)c1ccc(NC(=O)C2CCN(C(=O)c3ccc(F)cc3)CC2)cc1	·	i	·	·	·	i
COC(=O)C1=C(C(=O)OC)SC2(S1)C(C(=O)OC)=C(C(=O)OC)SC1=C2c2cccc(C)c2NC1(C)C	15.8%	i	7.08µM*	3.98µM*	?	i
Cn1c(=O)c2cc(NC(=O)CC(C)(C)C)ccc2n1-c1ccccc1F	·	i	21.8%	?	·	i
COc1ccc(NC(=O)c2cc(-c3ccccc3OC)on2)cc1	?	3.98µM*	6.31µM*	4.47µM*	3.55µM*	1µM*
CN(C(=O)c1cccc(NC(=O)Cc2ccc(NC(=O)C3CCN(C(=O)C4CCCCC4)CC3)cc2)c1)C1CCCC1	-77.3%	i	-21.3%	-0.5%	-1.8%[9.22 µM]	i
O=C(Nc1cccc([N+](=O)[O-])c1)c1cc2ccccc2cc1O	?	13µM*	3.66µM*	3.66µM*	?	?
Cc1ccc(-n2ncc(C(=O)NCc3ccco3)c2C2CCN(C(=O)OC(C)(C)C)CC2)cc1C	·	i	·	·	·	i
Cc1cccc2cc(C#N)c(NCCNC(=S)NCCCN3CCOCC3)nc12	?	i	-20.2%	?	13.0%	i
COc1ccc(-n2c(=O)c(CCC(=O)N3CCN(c4cccc(OC)c4)CC3)nc3ccccc32)cc1	·	i	-0.5%	-3.6%	·	i
COc1c(CC=C(C)C)c(O)cc2oc(=O)c3c4ccc(O)cc4oc3c12	18.4µM*	i	-1.1%	1.2%	?	?
Cc1noc(C)c1C(=O)N1CCC(Cc2ccccc2)CC1	5.5%	i	-1.5%	1.5%	-1.8%	14.6µM*
C1NNCC12CNNC2	·	·	0.5%	?	·	·
